Compounds with a hit are over-represented: about 6.3% of the library has one in this group of screens.
tim10-1 inh – growth inhibitors of tim10-1 mutant yeast, primary screen, luminescence, uHTS; S. cerevisiae tim10-1 ts strain growth, BacTiter-Glo, 24 h; inhibition, % at 20 µM; 330,000 compounds, 2.2% hits; AID 463190, 2010;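 active = inhibition of at least 40%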;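 also: mutant grown at 25 °C; 0% = DMSO wells with yeast and 100% = wells holding no yeast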
TIM10 inh – growth inhibitors of isogenic TIM10 control yeast, primary screen, counter-screen for tim10-1 yeast inhibitor project, luminescence, uHTS; inhibition, % at 10 µM; AID 463195, 2010; 330,000 compounds, 1.4% hits; S. cerevisiae TIM10 strain growth, BacTiter-Glo luminescence, 24 h;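 active = inhibition of 40% or more at the single tested concentration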;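 also: wild-type TIM10 isogenic control strain grown at permissive 25 °C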
Mdm2 MdmX PPI – inhibitors of human Mdm2-MdmX association, primary screen, cell-based, luminescence, split luciferase, SaOS-2, uHTS; Protein Mdm4 (Homo sapiens) + E3 ubiquitin-protein ligase Mdm2 (Homo sapiens), …; SaOS-2 split-luciferase Mdm2/MdmX complementation; inhibition, % at 8 µM; 330,000 compounds, 3% hits; AID 485346, 2010;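 active = inhibition of at least 50% at 8 µM in the primary screen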
Target sequence (O15151 whole entry, looked up): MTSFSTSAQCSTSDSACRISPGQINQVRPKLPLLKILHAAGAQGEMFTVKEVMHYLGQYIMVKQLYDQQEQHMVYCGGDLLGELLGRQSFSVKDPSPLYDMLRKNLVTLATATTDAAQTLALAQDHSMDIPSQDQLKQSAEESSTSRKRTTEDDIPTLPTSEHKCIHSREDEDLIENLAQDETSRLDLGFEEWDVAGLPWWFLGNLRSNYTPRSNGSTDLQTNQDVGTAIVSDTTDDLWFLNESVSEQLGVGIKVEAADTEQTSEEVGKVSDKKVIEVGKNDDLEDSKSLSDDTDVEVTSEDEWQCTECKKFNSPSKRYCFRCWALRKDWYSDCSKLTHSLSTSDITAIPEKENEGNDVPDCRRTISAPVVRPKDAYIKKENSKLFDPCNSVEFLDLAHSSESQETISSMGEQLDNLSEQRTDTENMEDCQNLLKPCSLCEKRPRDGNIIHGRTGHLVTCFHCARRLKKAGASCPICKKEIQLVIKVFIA
Target sequence (Q00987 whole entry, looked up): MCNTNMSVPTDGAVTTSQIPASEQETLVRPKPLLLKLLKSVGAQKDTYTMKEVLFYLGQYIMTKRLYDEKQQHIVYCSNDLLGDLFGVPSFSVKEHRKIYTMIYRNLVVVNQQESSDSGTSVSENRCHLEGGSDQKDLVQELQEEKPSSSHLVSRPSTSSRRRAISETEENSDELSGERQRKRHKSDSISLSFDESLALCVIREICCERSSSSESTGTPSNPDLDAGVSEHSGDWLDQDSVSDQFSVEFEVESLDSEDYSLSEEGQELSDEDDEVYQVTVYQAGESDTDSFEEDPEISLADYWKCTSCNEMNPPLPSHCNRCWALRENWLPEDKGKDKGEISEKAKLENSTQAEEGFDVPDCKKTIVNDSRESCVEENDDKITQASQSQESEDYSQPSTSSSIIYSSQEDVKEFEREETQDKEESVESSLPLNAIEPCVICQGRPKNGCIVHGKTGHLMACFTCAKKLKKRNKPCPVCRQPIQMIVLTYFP
tim23-1 inh – growth inhibitors of tim23-1 mutant yeast, primary screen, luminescence, uHTS | inhibition, % at 20 µM | AID 463212, 2010 | S. cerevisiae tim23-1 growth, BacTiter-Glo luminescence, 24 h | 330,000 compounds, 1.3% hits;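 active = growth inhibition of the mutant yeast at or above 50%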;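 also: temperature-sensitive mutant grown at 25 °C; plate controls were DMSO-treated mutant yeast for no effect and medium wells lacking yeast for full effect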
MPTP inh – mitochondrial permeability transition pore inhibitors, primary screen, biochemical, isolated mouse mitochondria, absorbance; Ca2+ swelling absorbance, 30 min; inhibition, % at 10 µM; 360,000 compounds, 1.4% hits;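 active = inhibition of 50% or more, scaled per plate between neutral and stimulator controls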;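 also: 0% = DMSO wells given calcium and 100% = 1 mM EGTA wells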
tim10 confirm – growth inhibitors of wild-type TIM10 yeast, confirmation, counter-screen for tim10-1 synthetic lethality project, single concentration, luminescence, S. cerevisiae; shares compounds with TIM10 inh; S. cerevisiae tim10 strain growth, BacTiter-Glo luminescence, 24 h; inhibition, % at 10 µM; 4,600 compounds, 63% hits;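 active = inhibition of yeast growth at or above a set limit in either of two replicates at 10 µM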;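 also: this counterscreen used the strain with wild-type TIM10; 0% = yeast with DMSO and 100% = medium wells lacking yeast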
tim23-1 conf – tim23-1 mutant yeast growth inhibitors, confirmation, luminescence, single concentration | shares compounds with tim23-1 inh | S. cerevisiae tim23-1 growth, BacTiter-Glo luminescence, 24 h | inhibition, % at 20 µM | 4,400 compounds, 83% hits | AID 463218, 2010;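 active = inhibition above about 39% in either of two replicate wells at 20 µM, limit read from the data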;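 also: temperature-sensitive tim23-1 mutant grown at 25 °C; 0% = DMSO wells with yeast and 100% = medium wells without yeast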
Mdm2 MdmX conf – Mdm2-MdmX complex disruptors, retested hits, confirmation, luminescence, single concentration. shares compounds with Mdm2 MdmX PPI. Mdm2-MdmX binding, luminescent assay. inhibition, % at 8 µM. 10,000 compounds, 55% hits; in the data active = inhibition above about 40%
Full FLuc ctr – full-length luciferase signal inhibition, confirmation, counter-screen for Mdm2/MdmX interaction inhibitor project, cell-based, single concentration, SaOS-2; shares compounds with Mdm2 MdmX PPI; SaOS-2 full-length luciferase counterscreen, luminescence; inhibition, % at 8 µM; 6,200 compounds, 77% hits; AID 504607, 2011;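 active = mean inhibition at 8 µM reaching about 37%, which flags the compound as non-specific, limit read from the data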;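 also: p53-null SaOS-2 cells with luciferase driven by a doxycycline-inducible promoter; compound on cells about two nights before reading with doxycycline added after day one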
MPTP counter – fluorescence retest of MPTP screen hits in isolated mitochondria, single concentration. shares compounds with MPTP inh. membrane potential, Rhodamine 123 fluorescence. inhibition, % at 10 µM. 5,000 compounds, 78% hits; in the data active = inhibition above about 22%;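 also: 0% = DMSO vehicle and 100% = positive control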
MPTP abs DR – mitochondrial permeability transition pore inhibitors, dose response, biochemical, absorbance, uHTS hits. isolated mitochondria swelling. shares compounds with MPTP inh. IC50, µM. 780 compounds, 58% hits. AID 651561, 2012; in the data active = IC50 below about 20 µM
MPTP counter DR – fluorescent counter-screen in isolated mitochondria, dose response, counter-screen for MPTP inhibitor project, biochemical, fluorescence, uHTS hits. shares compounds with MPTP inh. isolated mitochondria counterscreen, fluorescence read-out. IC50, µM. 780 compounds, 49% hits. AID 651564, 2012; in the data active = IC50 below about 80 µM
* marks the source's active call; other numbers are inactive results; i = inactive; . = no result given; ! = a repeat was not active.

SMILES | tim10-1 inh | TIM10 inh | Mdm2 MdmX PPI | tim23-1 inh | MPTP inh | tim10 confirm | MPTP counter | others
c1ccc(CNc2ncnc3ccccc23)cc1 | 8 | 81*! | 37 | -21 | 84* | -16 | 59*
COCCN(C(=O)COC(=O)C(C)(C)Oc1ccc(Cl)cc1)c1c(N)n(Cc2ccccc2)c(=O)[nH]c1=O | . | . | . | . | -1 | . | .
c1ccc2cc(CSCc3nc4ccccc4[nH]3)ccc2c1 | 35 | 53* | -16 | 48 | 88* | -6 | 88*
CCOC(=O)n1c(=O)oc2cc(S(=O)(=O)N3CCOCC3)ccc21 | 20 | 14 | 4 | 17 | -2 | . | .
Oc1ccc(Cl)cc1CNc1ccc(Br)cn1 | 34 | 47* | -145 | 31 | 58* | 23 | 62*
Nc1nonc1C(=O)NCCN=Cc1cc(Cc2ccccc2)cc(Br)c1O | 13 | 51* | 22 | -56 | 64* | 67* | 31*
COc1cccc(NC(=O)Nc2ccncc2)c1 | 1 | -15 | 16 | -1 | 12 | . | .
COc1cc(NCC2COc3c(ccc(OC)c3OC)C2=O)c([N+](=O)[O-])cc1OC (centres undefined) | . | . | . | . | 0 | . | .
CCOc1ccc2nc3cc(NCc4ccc(OC)cc4)ccc3c(N)c2c1 | 38 | 83* | 97* | 47 | 2 | 75* | . | Mdm2 MdmX conf=85*;Full FLuc ctr=15
O=C(Nc1cccc(Cl)c1)c1cc(S(=O)(=O)NCCc2ccc(Cl)cc2)ccc1F | 30 | 41* | 25 | 26 | 70* | 51* | 71*
CC1=NN(C(N)=S)C(=O)C1N=Nc1c(Br)cc(Br)cc1Br (centres undefined) | 35 | 45* | -20 | 60* | 56* | 60* | 78* | tim23-1 conf=63*
CC(C)=CCc1c(O)ccc(C(=O)Cc2ccccc2)c1O | 19 | 41* | 23 | 67* | 7 | 58* | . | tim23-1 conf=-32
O=[N+]([O-])c1ccc(O)c(C2=NNC(c3ccccc3F)C2)c1 (centres undefined) | 36 | 50* | 8 | 43 | 89* | 57* | 85*
S=C(Nc1ccc(Oc2ccccc2)cc1)NC1CCCCC1 | 25 | 40* | 47 | 7 | 80* | 41* | 95*
O=c1[nH]cnc2c1sc1nc3c(c(-c4ccc(Cl)cc4)c12)CCC3 | 10 | 20 | 34 | 22 | 1 | . | .
O=C(Nc1ccc(OC(F)(F)F)cc1)N1CCN(c2ccnc3cc(Cl)ccc23)CC1 | 35 | 46* | 22 | 74* | 96* | 28 | 81* | tim23-1 conf=67*
O=C(c1cccs1)N1CCN(c2nc3ccccc3s2)CC1 | 2 | 1 | -16 | 20 | -1 | . | .
CSc1ccc(S(=O)(=O)Nc2ccc3c4c(cccc24)CC3)cc1 | 30 | 42* | -5 | 45 | 61* | 20 | 73*
O=c1oc2ccccc2c(Nc2cccc3ccccc23)c1[N+](=O)[O-] | 31 | 49* | 21 | 39 | 67* | 36* | 79*
O=[N+]([O-])c1ccc(N2CCN(Cc3ccccc3)CC2)s1 | 19 | -2 | -8 | 20 | 0 | . | .
Cc1cc(C)c2sc(N(CCCN(C)C)C(=O)c3ccc(Br)s3)nc2c1 | 2 | 25 | 40 | -34 | 5 | . | .
CC1(C)CC(=O)C(=Cc2cn(-c3ccccc3)nc2-c2ccccc2)C(=O)C1 | 15 | 64* | 19 | 64* | 76* | 20 | -3 | tim23-1 conf=34;MPTP abs DR=i;MPTP counter DR=5.7*
O=C(CCS(=O)(=O)c1ccccc1)N(CCCN1CCOCC1)c1nc2c(F)cccc2s1 | 34 | 66* | 79* | -41 | -1 | 70* | . | Mdm2 MdmX conf=58*;Full FLuc ctr=38*
S=C(NCc1ccc(Cl)cc1)Nc1ccccc1 | 32 | 42* | 10 | 24 | 65* | 30 | 93*
O=C(Nc1ccc(Cl)c(Cl)c1)N1CCSC1c1ccco1 (centres undefined) | 24 | 48* | 18 | 34 | 92* | 31* | 91*
SMILES | tim10-1 inh | TIM10 inh | Mdm2 MdmX PPI | tim23-1 inh | MPTP inh | tim10 confirm | MPTP counter | others
CCCCNS(=O)(=O)c1ccc2nc(-c3cccnc3)cc(C(=O)NCCCN(CC)CC)c2c1 | 6 | 8 | -9 | -1 | . | . | .
CCCc1nc2c3ccccc3ccn2c1Cc1ccc(OC)cc1C | . | . | . | . | -1 | . | .
O=C(COc1ccccc1)Nc1nc(-c2cccnc2)cs1 | 9 | 9 | 3 | 16 | -2 | . | .
Cc1c(/C=C/C(=O)c2ccccc2)cnn1C | 33 | 21 | -12 | 33 | -2 | . | .
C/C(CCc1oc2ccccc2c1-c1ccc(C)o1)=N/O | 21 | 4 | 2 | 3 | 3 | . | .
CCOC(=O)c1sc(NC(=O)c2ccc(S(=O)(=O)N3CCCCCC3)cc2)nc1-c1ccccc1 | -12 | -10 | 19 | -18 | 37 | . | .
Cc1ccc(-c2cc(C(=O)N3CCOCC3)c3ccccc3n2)o1 | -3 | 0 | 8 | 9 | 0 | . | .
CC1=CC(=C2C(=O)c3ccccc3C2=O)C=C(C)N1C | 4 | -10 | -33 | -20 | -4 | . | .
Oc1ccc(Cl)cc1Cc1cc(Cl)ccc1O | -8 | 50* | 87* | 73* | 86* | 63* | 86* | tim23-1 conf=8;Mdm2 MdmX conf=60*;Full FLuc ctr=48*
COC(=O)C[C@@H]1CC[C@H](NS(=O)(=O)c2cccc(F)c2)[C@@H](CO)O1 | . | . | . | . | 1 | . | .
CCc1nc2ccc(C(=O)Nc3ccc4c(c3)OCC(=O)N4)cn2c1N(CC)Cc1cccc(Br)c1 | . | . | . | . | -2 | . | .
O=[N+]([O-])c1cc(C(F)(F)F)ccc1NCCNC(=S)Nc1ccc(Cl)cc1 | -32 | 56* | 89* | 81* | 94* | 50* | 70* | tim23-1 conf=-15;Mdm2 MdmX conf=27

Screening results from PubChem.
